Each compound was assayed on DIPGX7 (H3.3 K27M diffuse intrinsic pontine glioma line) (assay: growth inhibition (% activity, log2 RLU normalised to DMSO / staurosporine); higher = more growth inhibition). Details: 33 µM.
Method in brief: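 In triplicate, pHGG cell lines and H9-derived neural stem cells were treated for 7 days at 37 °C, 5% CO2 with approved drugs at a single final concentration of about 33 μM, added by pin tool. CellTiter-Glo luminescence, after log2 transformation, was normalised on each plate to % activity between solvent and positive control wells. Growth inhibition is reported as the median across replicates.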
Work on `O=c1c(-c2ccc(O)cc2)coc2cc(O)ccc12` yielded a growth inhibition of -0.191%.
`Oc1ncnc2[nH]ncc12` was tested, and the growth inhibition was -0.64%.
`Oc1ccc(/C=C/c2cc(O)cc(O)c2)cc1` was tested, and the growth inhibition was 4.05%.
`CCCCCCCCCCCCCCCC[N+](C)(C)C` was tested, and the growth inhibition was 34%.
`COc1cc(C(=O)NC2CCCNC2)cc(OC)c1OC` (stereo not given) was tested, and the growth inhibition was 0.49%.
Work on `O=C(O[C@H]1CN2CCC1CC2)N1CCc2ccccc2[C@@H]1c1ccccc1` yielded a growth inhibition of -0.506%.
`Cc1nc2n(c(=O)c1CCN1CCC(c3noc4cc(F)ccc34)CC1)CCCC2O` (stereo not given) gave a growth inhibition of 0.542%.
Compound `COc1cc2c(cc1Cc1cccc(Cl)c1F)c(=O)c(C(=O)O)cn2[C@H](CO)C(C)C` has a growth inhibition of 3.52%.
`CC1=C(C(=O)O)N2C(=O)[C@@H](NC(=O)[C@H](N)c3ccccc3)[C@H]2SC1` showed a growth inhibition of 6.97%.
`COc1ccc(-c2ccc3cc(C(=O)O)ccc3c2)cc1C12CC3CC(CC(C3)C1)C2` gave a growth inhibition of 1.73%.
With `COCCCOc1cc(C[C@@H](C[C@H](N)[C@@H](O)C[C@H](C(=O)NCC(C)(C)C(N)=O)C(C)C)C(C)C)ccc1OC` the growth inhibition was 1.89%.
`C=C1CCC(O)CC1=CC=C1CCCC2(C)C1CCC2C(C)CCCC(C)(C)O` (stereo not given) showed a growth inhibition of 3.34%.
`COc1cc2c(cc1O)CC[C@@H]1[C@@H]2CC[C@]2(C)[C@@H](O)CC[C@@H]12` gave a growth inhibition of 9.77%.
Work on `[O-]n1ccccc1=S.[O-]n1ccccc1=S.[Zn+2]` yielded a growth inhibition of 56.6%.
`Nc1ccc(S(=O)(=O)Nc2nccs2)cc1` gave a growth inhibition of -1.25%.
In the case of `CCC1=C(C)CN(C(=O)NCCc2ccc(S(=O)(=O)NC(=O)N[C@H]3CC[C@H](C)CC3)cc2)C1=O`, the growth inhibition was -0.131%.
In the case of `CS(=O)(=O)c1ccc([C@@H](O)[C@@H](CF)NC(=O)C(Cl)Cl)cc1`, the growth inhibition was 1.63%.
For `COC(=O)C1=C(C)NC(C)=C(C(=O)OC)C1c1ccccc1[N+](=O)[O-]`, the growth inhibition was 0.0754%.
With `CC(C)Cn1cnc2c(N)nc3ccccc3c21` the growth inhibition was 0.885%.
Work on `CCOc1ccc2ccccc2c1C(=O)N[C@@H]1C(=O)N2[C@@H]1SC(C)(C)[C@@H]2C(=O)O` yielded a growth inhibition of 1.5%.
`Cc1onc(-c2ccccc2Cl)c1C(=O)N[C@@H]1C(=O)N2[C@@H]1SC(C)(C)[C@@H]2C(=O)O` showed a growth inhibition of -0.308%.
`O=C[C@H](O)[C@@H](O)[C@H](O)CO` gave a growth inhibition of 0.91%.
For `CO/N=C(\C(=O)N[C@@H]1C(=O)N2C(C(=O)O)=C(Cn3ccc(=N)n3CCO)CS[C@H]12)c1csc(N)n1`, the growth inhibition was 0.0521%.
`CC(=O)Oc1cc2c(s1)CCN(C(C(=O)C1CC1)c1ccccc1F)C2` (stereo not given) gave a growth inhibition of 1.32%.
In the case of `CC(C)n1c(/C=C/[C@@H](O)C[C@@H](O)CC(=O)O)c(-c2ccc(F)cc2)c2ccccc21`, the growth inhibition was 6.29%.
For `C[C@@H]1CC(=O)NN=C1c1ccc(NN=C(C#N)C#N)cc1`, the growth inhibition was 1.39%.
Work on `CCCCC1=NC2(CCCC2)C(=O)N1Cc1ccc(-c2ccccc2-c2nnn[nH]2)cc1` yielded a growth inhibition of 1.68%.
For `C[C@@H](O[C@H]1OCCN(Cc2n[nH]c(=O)[nH]2)[C@H]1c1ccc(F)cc1)c1cc(C(F)(F)F)cc(C(F)(F)F)c1`, the growth inhibition was 5.7%.
`COC(=O)C1=C(C)NC(C)=C(C(=O)OCC(C)C)C1c1ccccc1[N+](=O)[O-]` (stereo not given) gave a growth inhibition of 0.789%.
`CC#CCn1c(N2CCC[C@@H](N)C2)nc2c1c(=O)n(Cc1nc(C)c3ccccc3n1)c(=O)n2C` showed a growth inhibition of -2.97%.
Compound `CC(C)(O/N=C(\C(=O)N[C@@H]1C(=O)N2C(C(=O)[O-])=C(C[n+]3ccccc3)CS[C@H]12)c1csc(N)n1)C(=O)O` has a growth inhibition of 2.31%.
With `CCC(=O)O[C@@H](O[P@](=O)(CCCCc1ccccc1)CC(=O)N1C[C@H](C2CCCCC2)C[C@H]1C(=O)O)C(C)C` the growth inhibition was 2.4%.
`O=C(O)c1cn(C2CC2)c2cc(N3CCNCC3)c(F)cc2c1=O` showed a growth inhibition of -2.23%.
In the case of `N[C@H](C(=O)O)[C@H](O)c1ccc(O)c(O)c1`, the growth inhibition was -1.18%.
Work on `COCCCC/C(=N\OCCN)c1ccc(C(F)(F)F)cc1` yielded a growth inhibition of 1.46%.
`O=C1c2cccc3c2[C@H](CCC3)CN1[C@@H]1CN2CCC1CC2` gave a growth inhibition of -0.559%.
For `CC(C)(C)C(=O)OCOP(=O)(COCCn1cnc2c(N)ncnc21)OCOC(=O)C(C)(C)C`, the growth inhibition was 8.24%.
`CCOC(=O)C1=C(C)NC(C)=C(C(=O)OCC)C1c1ccccc1/C=C/C(=O)OC(C)(C)C` gave a growth inhibition of 7.49%.
In the case of `Cc1ncc(C[n+]2csc(CCO)c2C)c(N)n1`, the growth inhibition was -1.44%.
`CN1c2cc(O)c(N=NC(N)=O)cc2CC1S(=O)(=O)O` (stereo not given) showed a growth inhibition of -0.368%.
